Data taken from PubChem BioAssay AID1159580 (chemical genetic matrix, 2015).
The campaign covered roughly 5,500 compounds. About 2,000 (36%) were called active. Not shown: some 18% with an inconclusive outcome. Some of the results follow. A number with no mark means an inactive call. Rule as the data show it: active = normalized growth mostly below about 0.91 (no sharp cut-off); inconclusive = no clear call, values can overlap the other calls; inactive = mostly above about 0.92.

Test: chemical genetic growth profiling, strain panel (AID 1159580);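 also: tested at 20 µM; growth read once vehicle control cultures reached saturation at 30 °C; 1 = growth at the plate median or of vehicle wells; lower values mean less growth of the strain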
Details: growth OD

With `CSc1nc(NC(C)C)nc(NC(C)C)n1` the normalized growth (S. cerevisiae deletion strains, locus YJR075W, strain HOC1, hits give low values) was 1.02, the normalized growth (S. cerevisiae deletion strains, locus YKL009W, strain mrt4, hits give low values) was 1.03 and the normalized growth (S. cerevisiae deletion strains, locus YKL068W, hits give low values) was 1. The normalized growth (S. cerevisiae deletion strains, locus YKL085W, strain MDH1 (second series), hits give low values) was 1.01, the normalized growth (S. cerevisiae deletion strains, locus YKL085W, strain MDH1, hits give low values) was 1.01 and the normalized growth (S. cerevisiae deletion strains, locus YKL160W, strain elf1, hits give low values) was 0.979. For the same molecule, the normalized growth (S. cerevisiae deletion strains, locus YKL190W, strain CNB1, hits give low values) was 1.02, the normalized growth (S. cerevisiae deletion strains, locus YKR001C, strain vps1, hits give low values) was 1.03 and the normalized growth (S. cerevisiae deletion strains, locus YKR026C, strain gcn3, hits give low values) was 0.973. The normalized growth (S. cerevisiae deletion strains, locus YKR091W, strain srl3, hits give low values) was 0.973, the normalized growth (S. cerevisiae deletion strains, locus YLL001W, strain dnm1, hits give low values) was 0.979 and the normalized growth (S. cerevisiae deletion strains, locus YLL026W, hits give low values) was 0.975. It also gave a normalized growth (S. cerevisiae deletion strains, locus YLL041C, strain sdh2, hits give low values) of 0.983, a normalized growth (S. cerevisiae deletion strains, locus YLR027C, strain aat2, hits give low values) of 0.967 and a normalized growth (S. cerevisiae deletion strains, locus YLR039C, strain RIC1, hits give low values) of 0.987. It also gave a normalized growth (S. cerevisiae deletion strains, locus YLR058C, strain SHM2, hits give low values) of 1.01, a normalized growth (S. cerevisiae deletion strains, locus YLR102C, strain apc9, hits give low values) of 1 and a normalized growth (S. cerevisiae deletion strains, locus YLR113W, strain HOG1, hits give low values) of 0.993. The normalized growth (S. cerevisiae deletion strains, locus YLR221C, strain rsa3, hits give low values) was 0.971, the normalized growth (S. cerevisiae deletion strains, locus YLR258W, strain gsy2, hits give low values) was 0.964 and the normalized growth (S. cerevisiae deletion strains, locus YLR262C, strain YPT6 (second series), hits give low values) was 0.856 (active). The normalized growth (S. cerevisiae deletion strains, locus YLR262C, strain YPT6, hits give low values) was 1.03, the normalized growth (S. cerevisiae deletion strains, locus YLR268W, strain sec22, hits give low values) was 1.01 and the normalized growth (S. cerevisiae deletion strains, locus YLR320W, strain mms22, hits give low values) was 0.961. For the same molecule, the normalized growth (S. cerevisiae deletion strains, locus YLR330W, strain CHS5, hits give low values) was 1.01, the normalized growth (S. cerevisiae deletion strains, locus YLR342W, strain FKS1 (second series), hits give low values) was 0.974 and the normalized growth (S. cerevisiae deletion strains, locus YLR342W, strain FKS1, hits give low values) was 0.958. The normalized growth (S. cerevisiae deletion strains, locus YLR357W, strain rsc2, hits give low values) was 0.923, the normalized growth (S. cerevisiae deletion strains, locus YLR370C, strain arc18, hits give low values) was 0.969 and the normalized growth (S. cerevisiae deletion strains, locus YLR371W, strain rom2, hits give low values) was 0.999. For the same molecule, the normalized growth (S. cerevisiae deletion strains, locus YLR384C, strain iki3, hits give low values) was 0.972, the normalized growth (S. cerevisiae deletion strains, locus YLR418C, strain cdc73, hits give low values) was 1.04 and the normalized growth (S. cerevisiae deletion strains, locus YML016C, strain PPZ1, hits give low values) was 0.989. For the same molecule, the normalized growth (S. cerevisiae deletion strains, locus YML032C, strain rad52, hits give low values) was 1.03, the normalized growth (S. cerevisiae deletion strains, locus YML120C, strain ndi1, hits give low values) was 0.966 and the normalized growth (S. cerevisiae deletion strains, locus YML124C, strain tub3, hits give low values) was 1.02. The normalized growth (S. cerevisiae deletion strains, locus YMR058W, strain fet3, hits give low values) was 0.97, the normalized growth (S. cerevisiae deletion strains, locus YMR078C, strain ctf18, hits give low values) was 1.02 and the normalized growth (S. cerevisiae deletion strains, locus YMR125W, strain sto1, hits give low values) was 0.958. The normalized growth (S. cerevisiae deletion strains, locus YMR129W, hits give low values) was 0.973, the normalized growth (S. cerevisiae deletion strains, locus YMR205C, strain PFK2, hits give low values) was 0.944 and the normalized growth (S. cerevisiae deletion strains, locus YMR223W, strain ubp8, hits give low values) was 1.01. It also gave a normalized growth (S. cerevisiae deletion strains, locus YMR231W, strain pep5, hits give low values) of 0.973, a normalized growth (S. cerevisiae deletion strains, locus YMR263W, strain SAP30, hits give low values) of 1.02 and a normalized growth (S. cerevisiae deletion strains, locus YMR307W, strain GAS1, hits give low values) of 1.05. For the same molecule, the normalized growth (S. cerevisiae deletion strains, locus YNL067W, strain RPL9B, hits give low values) was 0.999, the normalized growth (S. cerevisiae deletion strains, locus YNL071W, strain lat1, hits give low values) was 0.978 and the normalized growth (S. cerevisiae deletion strains, locus YNL128W, strain TEP1, hits give low values) was 1.01. The normalized growth (S. cerevisiae deletion strains, locus YNL153C, strain GIM3, hits give low values) was 1, the normalized growth (S. cerevisiae deletion strains, locus YNL183C, strain NPR1, hits give low values) was 0.969 and the normalized growth (S. cerevisiae deletion strains, locus YNL209W, strain ssb2, hits give low values) was 0.987. It also gave a normalized growth (S. cerevisiae deletion strains, locus YNL233W, strain BNI4, hits give low values) of 1.02, a normalized growth (S. cerevisiae deletion strains, locus YNL248C, strain rpa49, hits give low values) of 0.979 and a normalized growth (S. cerevisiae deletion strains, locus YNL250W, strain rad50, hits give low values) of 1.01. The normalized growth (S. cerevisiae deletion strains, locus YNL271C, strain bni1, hits give low values) was 1.01, the normalized growth (S. cerevisiae deletion strains, locus YNL298W, strain CLA4, hits give low values) was 1 and the normalized growth (S. cerevisiae deletion strains, locus YNL307C, strain MCK1, hits give low values) was 1.01. It also gave a normalized growth (S. cerevisiae deletion strains, locus YNL322C, strain KRE1 (second series), hits give low values) of 0.962, a normalized growth (S. cerevisiae deletion strains, locus YNL322C, strain KRE1, hits give low values) of 1.01 and a normalized growth (S. cerevisiae deletion strains, locus YNR049C, strain mso1, hits give low values) of 0.953. The normalized growth (S. cerevisiae deletion strains, locus YNR052C, strain pop2, hits give low values) was 1.02, the normalized growth (S. cerevisiae deletion strains, locus YOL006C, strain TOP1, hits give low values) was 1.02 and the normalized growth (S. cerevisiae deletion strains, locus YOL012C, strain htz1) was 0.96. The normalized growth (S. cerevisiae deletion strains, locus YOL147C, strain pex11, hits give low values) was 1.02, the normalized growth (S. cerevisiae deletion strains, locus YOR001W, strain rrp6, hits give low values) was 0.98 and the normalized growth (S. cerevisiae deletion strains, locus YOR061W, strain CKA2, hits give low values) was 1. For the same molecule, the normalized growth (S. cerevisiae deletion strains, locus YOR069W, strain VPS5, hits give low values) was 1.01, the normalized growth (S. cerevisiae deletion strains, locus YOR070C, strain gyp1, hits give low values) was 0.962 and the normalized growth (S. cerevisiae deletion strains, locus YOR080W, strain dia2, hits give low values) was 0.963. It also gave a normalized growth (S. cerevisiae deletion strains, locus YOR083W, strain WHI5, hits give low values) of 0.969, a normalized growth (S. cerevisiae deletion strains, locus YOR106W, strain vam3, hits give low values) of 0.956 and a normalized growth (S. cerevisiae deletion strains, locus YOR136W, strain idh2, hits give low values) of 1.03. It also gave a normalized growth (S. cerevisiae deletion strains, locus YOR144C, strain elg1, hits give low values) of 1.01, a normalized growth (S. cerevisiae deletion strains, locus YOR184W, strain ser1, hits give low values) of 1.03 and a normalized growth (S. cerevisiae deletion strains, locus YOR231W, strain MKK1, hits give low values) of 1.03. The normalized growth (S. cerevisiae deletion strains, locus YOR265W, strain rbl2, hits give low values) was 0.962, the normalized growth (S. cerevisiae deletion strains, locus YOR270C, strain vph1, hits give low values) was 0.934 and the normalized growth (S. cerevisiae deletion strains, locus YOR290C, strain snf2, hits give low values) was 0.95. It also gave a normalized growth (S. cerevisiae deletion strains, locus YOR316C, strain cot1, hits give low values) of 1.01, a normalized growth (S. cerevisiae deletion strains, locus YPL051W, strain arl3, hits give low values) of 0.963 and a normalized growth (S. cerevisiae deletion strains, locus YPL055C, strain LGE1, hits give low values) of 1.04. The normalized growth (S. cerevisiae deletion strains, locus YPL078C, strain atp4, hits give low values) was 0.969, the normalized growth (S. cerevisiae deletion strains, locus YPL106C, strain sse1, hits give low values) was 0.986 and the normalized growth (S. cerevisiae deletion strains, locus YPL240C, strain hsp82, hits give low values) was 0.966. For the same molecule, the normalized growth (S. cerevisiae deletion strains, locus YPL241C, strain CIN2, hits give low values) was 1.01, the normalized growth (S. cerevisiae deletion strains, locus YPL256C, strain CLN2, hits give low values) was 1.04 and the normalized growth (S. cerevisiae deletion strains, locus YPR119W, strain clb2, hits give low values) was 1.02. It also gave a normalized growth (S. cerevisiae deletion strains, locus YPR141C, strain kar3, hits give low values) of 1.02, a normalized growth (S. cerevisiae deletion strains, locus YPR163C, strain tif3, hits give low values) of 1.02 and a normalized growth (S. cerevisiae deletion strains, locus YPR167C, strain met16, hits give low values) of 1.01. It also gave a normalized growth (S. cerevisiae deletion strains, strain wtn01, hits give low values) of 1.01 and a normalized growth (S. cerevisiae strains, strain wild type, hits give low values) of 1.01.
